Columns and labels:
Test in all cases: PBM binding z-score (relative to random genomic background probes); higher = stronger binding; sequences stand for … in GC…GCGATTGACAGCGTAGAATGAAGG
[1] = test system: FXR:RXRa (NR concentration 270 nM, RXRa partner concentration 90 nM)
Outline: (§1)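 Custom Agilent 4×180K protein-binding microarrays carried double-stranded probes, each with a 34-nt variable region. These regions held direct-repeat seeds, single-nucleotide variants, half-site ablations and random human genomic background sequences. Ligand-free nuclear receptor dimers were incubated on the arrays for 1 h, antibodies against each partner (one per run) detected binding, and scanned fluorescence was regression-normalized. Binding z-scores take the random background probes as reference.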

[2] = test system: LXRa:RXRa (NR concentration 270 nM, RXRa partner concentration 90 nM)
Outline: as §1

[3] = test system: LXRa homodimer (NR concentration 270 nM)
Outline: as §1

[4] = test system: LXRb:RXRa (NR concentration 270 nM, RXRa partner concentration 90 nM)
Outline: as §1

[5] = test system: LXRb homodimer (NR concentration 270 nM)
Outline: as §1

[6] = test system: PPARa:RXRa (NR concentration 270 nM, RXRa partner concentration 90 nM)
Outline: as §1

[7] = test system: PPARg:RXRa (NR concentration 180 nM, RXRa partner concentration 90 nM)
Outline: as §1

[8] = test system: PPARg:RXRa 270nM:90nM, anti-RXR (NR concentration 270 nM, RXRa partner concentration 90 nM)
Outline: as §1

[9] = test system: PPARg:RXRa 30nM:10nM, anti-RXR (NR concentration 30 nM, RXRa partner concentration 10 nM)
Outline: as §1

[10] = test system: PPARg:RXRa 90nM:30nM, anti-RXR (NR concentration 90 nM, RXRa partner concentration 30 nM)
Outline: as §1

[11] = test system: PPARg:RXRa DBDmut IVT, anti-RXR (DBD mutation: RXRa K156A/R161A, NR concentration 270 nM, RXRa partner concentration 90 nM)
Outline: as §1

[12] = test system: PPARg:RXRa IVT, anti-PPARg (NR concentration 270 nM, RXRa partner concentration 90 nM)
Outline: as §1

[13] = test system: PPARg DBDmut:RXRa IVT, anti-PPARg (DBD mutation: PPARg1 K132A/R137A, NR concentration 270 nM, RXRa partner concentration 90 nM)
Outline: as §1

[14] = test system: PPARg DBDmut IVT, anti-PPARg (DBD mutation: PPARg1 K132A/R137A, NR concentration 270 nM)
Outline: as §1

[15] = test system: PPARg homodimer (NR concentration 180 nM)
Outline: as §1

[16] = test system: PXR:RXRa (NR concentration 270 nM, RXRa partner concentration 90 nM)
Outline: as §1

[17] = test system: PXR homodimer (NR concentration 270 nM)
Outline: as §1

[18] = test system: RARa:RXR (NR concentration 270 nM, RXRa partner concentration 90 nM)
Outline: as §1

[19] = test system: RARa homodimer (NR concentration 270 nM)
Outline: as §1

[20] = test system: RARb:RXRa (NR concentration 270 nM, RXRa partner concentration 90 nM)
Outline: as §1

| Sequence | PBM binding z-score [1] | PBM binding z-score [2] | PBM binding z-score [3] | PBM binding z-score [4] | PBM binding z-score [5] | PBM binding z-score [6] | PBM binding z-score [7] | PBM binding z-score [8] | PBM binding z-score [9] | PBM binding z-score [10] | PBM binding z-score [11] | PBM binding z-score [12] | PBM binding z-score [13] | PBM binding z-score [14] | PBM binding z-score [15] | PBM binding z-score [16] | PBM binding z-score [17] | PBM binding z-score [18] | PBM binding z-score [19] | PBM binding z-score [20] |
| --- | --- | --- | --- | --- | --- | --- | --- | --- | --- | --- | --- | --- | --- | --- | --- | --- | --- | --- | --- | --- |
| TCTCAGAGGACACGAAGGTCAGAGCTTTCCAGAG | 1.39 | 1.27 | 0.407 | 0.974 | -0.749 | 2.07 | 0.696 | 2.01 | 3.02 | 2.45 | 1.91 | 1.5 | -0.856 | -1.02 | 1.11 | 2.05 | 0.954 | 2.02 | -0.195 | 3.78 |
| GCGACTGGGGCAAAGCGGGTTACCATAAGGTTGG | 0.373 | -0.0696 | -0.512 | 0.27 | -0.709 | 1.42 | 1.15 | 1.47 | -0.245 | 0.845 | 4.18 | 3.67 | -0.432 | -0.894 | -0.11 | 0.293 | -0.451 | 0.625 | -0.887 | 0.922 |
| CGTCCAAGGTCAGCATGTCAGTGAAAGCGACGTG | 5.06 | 3.16 | -0.309 | 2.27 | -0.251 | 4.07 | 2.43 | 3.09 | 0.443 | 1.45 | 2.52 | 2.35 | -0.0905 | -0.674 | 2.58 | 2.41 | 0.102 | 3.01 | 0.765 | 4.93 |
| TCTGGTAGATCAATAGAGGTTAAGAAAGTGCGCT | 0.764 | 3.4 | 0.62 | 1.81 | -0.161 | 1.62 | -0.137 | 1.4 | 2.44 | 1.78 | 1.4 | 0.577 | 0.241 | 0.106 | 0.418 | 3 | 0.367 | 1.75 | 0.0136 | 0.93 |
| TCTTGTAGATCAAAGGTTAAGAATGCCGAAGCCT | 2.11 | 2.06 | 0.248 | 1.94 | 0.134 | 4.68 | 7.84 | 7.95 | 8.02 | 8.37 | 2.34 | 3.51 | 1.47 | 0.478 | 1.27 | 1.95 | -0.149 | 2.85 | 0.414 | 1.87 |
| TCATAGAGGTAAATGCTAGGTGAAAGTCCGATCT | 0.371 | 1.08 | -0.125 | 0.395 | -0.74 | 1.24 | 0.339 | 1.7 | 2.66 | 2.06 | 2.05 | 1.32 | -0.394 | -0.601 | 0.164 | 0.0496 | -0.193 | 0.932 | -0.0762 | 0.439 |
| AATACAGGGGCACTAGGCCAGAGTAGGTACGAAT | -0.0916 | 0.117 | -0.197 | 0.693 | -0.000441 | 1.5 | 2.84 | 2.51 | 0.512 | 1.26 | 2.1 | 3.75 | 0.831 | 0.38 | 0.784 | -0.286 | -0.158 | -0.2 | -0.664 | 1.16 |
| GCAGACAGGTGAAACGCAGGTAACCCAGGGTGGC | -0.174 | -0.00229 | -0.737 | -0.377 | -1.23 | 0.855 | 0.586 | -0.135 | -0.728 | -0.633 | 0.158 | 0.862 | -0.147 | -0.879 | -0.777 | -0.365 | -0.8 | 0.305 | -1.34 | 0.601 |
| TCATATAGGTAAAAGCTGAAAGTCGGTGTGGTAA | 0.59 | 0.549 | -0.108 | 0.664 | -0.24 | 1.41 | 0.589 | 2.74 | 3.52 | 3.25 | 4.01 | 2.14 | 1.19 | 0.683 | 0.11 | 0.239 | -0.198 | 0.257 | 0.519 | 0.0291 |
| CCTAGTTGGTCAAGGTTACACACGCTATAGGTAC | 1.22 | 1.09 | 0.67 | 1.4 | 0.618 | 1.79 | 1.82 | 2.2 | 0.763 | 1.81 | 1.65 | 2.24 | 1.11 | 1.66 | 2.04 | 1.19 | 1.09 | 1.6 | 1.63 | 1.99 |
| ACTATTAGTTGTCTTAGGGCAACCGATACGACGC | 0.119 | 0.0228 | 0.27 | 0.0317 | 0.936 | -0.245 | 0.651 | 0.232 | 0.276 | 0.044 | 0.0563 | 0.447 | 1.35 | 1.18 | 0.545 | -0.171 | 0.0491 | -0.0308 | 0.604 | 0.618 |
| TGCATGAGGTTAAAGATCAGGGAACGTGGCGTCG | 3.2 | 2.84 | 0.267 | 1.84 | 0.579 | 3.89 | 4.03 | 4.6 | 2.43 | 4.38 | 0.0827 | 1.55 | 0.0491 | 0.396 | 1.07 | 2.23 | 0.0644 | 2.93 | 0.611 | 2.23 |
| CAAACTAGGTCAAAGGTCAAATTCGAGCCAACCA | 8.57 | 7.2 | 6.34 | 7.43 | 4 | 7.66 | 14.1 | 11.5 | 12.7 | 14 | 8.73 | 9.36 | 7.2 | 6.6 | 8.4 | 7.16 | 1.57 | 8.86 | 3.32 | 5.62 |
